Source: PubChem BioAssay (NCATS)
Results filed as inconclusive are left out. Entries that show only a call come without a potency. Activity calls are given as the source filed them. The call rests on the fitted dose curve; in most records, active means well fitted inhibition curve with a large enough effect; inconclusive means small, poorly fitted or top-dose-only effect; inactive means no such curve, though single readings can be large or run the other way. *1 amine or outer side, *2 acyl side, *3 side chain or, on linkers, in order; H or OH if unused. Where a SMILES comes first, the peptide text is derived from it. Bridges are numbered along the chain shown (N, C = ends). [ ]: non-standard residue; d: D form. The star is where a group is joined. pTerphenylCO(4''-OnC5H11) = CCCCCOc1ccc(-c2ccc(-c3ccc(C(=O)*)cc3)cc2)cc1; Orn(4R-OH,5R-OH) = O=C([C@H](C[C@@H](O)[C@@H](O)N[*:3])N[*:1])[*:2]; hTyr(3S-OH,4S-OH) = N[C@H](C(=O)O)[C@H](O)[C@@H](O)c1ccc(O)cc1; Pro(3S-OH,4S-Me) = C[C@H]1CN[C@H](C(=O)O)[C@H]1O; Hyp = O=C(O)[C@@H]1C[C@@H](O)CN1

Test: P-glycoprotein substrates identified in KB-3-1 adenocarcinoma cell line, qHTS therapeutic library screen (AID 1346986); further: nearly all actives have a fitted effect of over 60% in size;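 further: potency is for cytotoxicity meaning loss of cell viability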
Details: KB-3-1 parental cells viability, CellTiter-Glo, 72 h; series mostly up to 44.5 µM; activity change, negative = cytotoxicity: at the top concentration
Method in brief: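 72 h cell-killing screen, 500 cells/well, CellTiter-Glo luminescence. Paired lines KB-3-1/KB-8-5-11; P-gp dependence checked by tariquidar co-treatment and HEK-293 MDR-19 versus empty-vector cells.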
Potency means the concentration at half of the fitted maximal effect.

Row | Compound | outcome | Potency
1 | C=C1C(=O)O[C@@H]2/C=C(/C)[C@@H](OC(C)=O)C/C=C(\C)C[C@@H](OC(=O)/C(=C/CO)CO)[C@@H]12 | inactive [at 17.4 µM] | 
2 | CN(C)c1cccc(Oc2cnc(Nc3cccc(O)c3)nc2)c1 | inactive | 
3 | Fc1ccc(-c2nc(-c3ccccc3F)[nH]c2-c2ccncc2)cc1 | inactive | 
4 | CC(=O)OC1C(O)CC2(C)C(CCC3(C)C2CC=C2C4C5(CCC(CO[C@@H]6O[C@H](CO)[C@@H](O)[C@H](O)[C@H]6O)(OC5=O)C4(C)O)C(O)CC23C)C1(C)C (some centres undefined) | inactive [at 17.4 µM] | 
5 | O=C(c1cc(Cc2n[nH]c(=O)c3ccccc23)ccc1F)N1CCCNCC1 | inactive | 
6 | Cc1cc2c(F)c(Oc3ncnn4cc(OCC(C)OC(=O)C(C)N)c(C)c34)ccc2[nH]1 (centres undefined) |  | 16.4 µM (active)
7 | COc1cc2ncnc(Nc3cccc(I)c3)c2cc1OC |  | 6.51 µM (active)
8 | CN(C)c1ccc(NC(=O)NS(=O)(=O)c2ccc(Cl)cc2)cc1 | inactive | 
9 | Cn1sc(=O)n(Cc2ccccc2)c1=O |  | 7.31 µM (active)
10 | Cc1nc(NC(=O)N2CCC[C@H]2C(N)=O)sc1-c1ccnc(C(C)(C)C(F)(F)F)c1 |  | 11.6 µM (active)
11 | C[C@H](Nc1cc2c(-c3ccc4c(c3)OCO4)noc2cn1)c1ccccc1 | inactive | 
12 | C=C1C(=O)O[C@@H]2C[C@@]3(C)C[C@@H](O)C[C@H](C)C3=C[C@H]12 | inactive | 
13 | CCCCCOc1ccc(-c2ccc(-c3ccc(C(=O)N[C@H]4C[C@@H](O)[C@@H](O)NC(=O)[C@@H]5[C@@H](O)[C@@H](C)CN5C(=O)[C@H]([C@@H](C)O)NC(=O)[C@H]([C@H](O)[C@@H](O)c5ccc(O)cc5)NC(=O)[C@@H]5C[C@@H](O)CN5C(=O)[C@H]([C@@H](C)O)NC4=O)cc3)cc2)cc1 ({pTerphenylCO(4''-OnC5H11)}-[Orn(4R-OH,5R-OH)]T[Hyp][hTyr(3S-OH,4S-OH)]T[Pro(3S-OH,4S-Me)]; lactam 1-C) | inactive [at 17.4 µM] | 
14 | CC(=O)c1c(C)cc2cccc(O)c2c1O[C@@H]1O[C@H](CO)[C@@H](O)[C@H](O)[C@H]1O | inactive | 
15 | CC(=O)O[C@H]1CC[C@]2(C)[C@H]3CC[C@]4(C)Oc5oc(C)cc(=O)c5C[C@H]4[C@]3(C)CC[C@H]2C1(C)C | inactive [at 17.4 µM] | 
16 | C=CC(=O)N1CC(N2CCN(C(=O)CNc3cc(C4CC4)c(Cl)cc3O)CC2)C1 | inactive | 
17 | CCN(CC)C(=O)C(c1ccccc1)N1CCN(c2ccc(NC(=O)c3ccccc3-c3cccnc3)cc2F)CC1 (centres undefined) | inactive | 
18 | CC(C)C[C@H](CO)Nc1nc(S[C@@H](C)c2ccccc2)nc2nc(N)sc12 | inactive | 
19 | N#Cc1cc(-c2ccnc(Nc3ccc(N4CCOCC4)cc3)n2)ccc1OC1CCOCC1 |  | 13 µM (active)
20 | C=C(C)C1=C[C@@]2(C)C(=CC1=O)CC[C@@H](O)[C@@H]2C | inactive | 

Row | Compound | outcome | Potency
21 | O=C(/C=C/c1ccccc1O)O[C@@H]1O[C@H](CO)[C@@H](O)[C@H](O)[C@H]1O | inactive | 
22 | CC#CCn1c(N2CCCC(N)C2)nc2c1c(=O)n(Cc1nc(C)c3ccccc3n1)c(=O)n2C (centres undefined) | inactive | 
23 | C[C@H]1CC[C@@]2(OC1)O[C@H]1CC3[C@@H]4CC[C@@H]5C[C@@H](O[C@@H]6O[C@H](CO)[C@@H](O[C@@H]7O[C@H](CO[C@@H]8OC[C@@H](O)[C@H](O)[C@H]8O)[C@@H](O[C@@H]8O[C@H](CO)[C@H](O)[C@H](O)[C@H]8O)[C@H](O)[C@H]7O)[C@H](O)[C@H]6O)CC[C@]5(C)C4CC[C@]3(C)[C@H]1[C@@H]2C (some centres undefined) | inactive [at 9.29 µM] | 
24 | COc1c(C(C)C)c(O)c(O)c2c1C(OC)[C@H]1OC(=O)[C@@]23CCCC(C)(C)[C@H]13 (some centres undefined) | inactive | 
25 | C=C(C)C(=O)O[C@H]1[C@H]2C(=C)C(=O)O[C@@H]2/C=C(\CO)CC/C=C(/C=O)[C@@H]1O | inactive | 
26 | CC1(C)CC[C@]23CO[C@@]4(CCC5[C@@]6(C)CC[C@H](O[C@@H]7OC[C@H](O[C@@H]8O[C@H](CO)[C@@H](O)[C@H](O)[C@H]8O[C@@H]8OC[C@@H](O)[C@H](O)[C@H]8O)[C@H](O)[C@H]7O)[C@@](C)(CO)C6CC[C@@]5(C)[C@]4(C)CC2=O)[C@@H]3C1 (some centres undefined) | inactive [at 9.29 µM] | 
27 | COc1ccc(CN2CCN(CCCSc3cc(C(C)(C)C)c(O)c(C(C)(C)C)c3)CC2)c(OC)c1OC | inactive [at 9.29 µM] | 
28 | Cn1cc(C2=C(c3coc4ccccc34)C(=O)NC2=O)c2cc(Br)ccc21 | inactive | 
29 | COc1c(C)cc(NC(=O)c2nn(Cc3ccc(F)cc3)c3c2CN(C(=O)c2ccc[nH]2)C[C@]3(C)C(N)=O)cc1C | inactive [at 9.29 µM] | 
30 | C[C@H](Nc1ncnc2nc[nH]c12)c1cc2cccc(Cl)c2c(=O)n1-c1ccccc1 |  | 20.6 µM (active)
31 | C=C1C(=O)O[C@@H]2C[C@H](C)[C@@H]3CC(=O)[C@H](O)[C@@]3(C)C[C@H]12 | inactive | 
32 | O=C1NC(=O)C(c2cnc3ccccn23)=C1c1cn2c3c(cc(F)cc13)CN(C(=O)N1CCCCC1)CC2 |  | 5.8 µM (active)
33 | O=C(Cc1c(F)cccc1F)Nc1cc(OCc2ccc(Cl)cc2)ccn1 | inactive | 
34 | CC1(C)CC[C@]2(C(=O)O[C@@H]3O[C@H](CO)[C@@H](O)[C@H](O)[C@H]3O)CC[C@]3(C)C(=CCC4[C@@]5(C)CC[C@H](O[C@@H]6O[C@H](C(=O)O)[C@H](O)[C@H](O)[C@H]6O)C(C)(C)C5CC[C@]43C)[C@@H]2C1 (some centres undefined) | inactive [at 17.4 µM] | 
35 | COc1ccc(NC(=O)C2C[C@H](C)CC[C@H]2C(C)C)cc1 (some centres undefined) | inactive | 
36 | CCC/C=C/C(=O)O[C@H]1CC(C)(C)CC2[C@@]13[C@H](O)C[C@]1(C)[C@@]2(CCC2[C@@]4(C)CC[C@H](O[C@@H]5O[C@H](C(=O)O)[C@@H](O)[C@H](O[C@@H]6O[C@H](CO)[C@H](O)[C@H](O)[C@H]6O[C@@H]6O[C@@H](C)[C@H](O)[C@@H](O)[C@H]6O[C@@H]6OC[C@](O)(CO)[C@H]6O)[C@H]5O[C@@H]5O[C@H](CO)[C@H](O)[C@H](O)[C@H]5O)C(C)(C)C4CC[C@]21C)O[C@H]3O (some centres undefined) | inactive [at 9.29 µM] | 
37 | COc1cc2ncc(-c3ccccc3)nc2cc1OC |  | 7.31 µM (active)
38 | CC#CC(=O)Nc1ccc2ncnc(Nc3cccc(Br)c3)c2c1 |  | 10.3 µM (active)
39 | COC1=CC(=O)C=C(C)C12Oc1c(Cl)c(OC)cc(OC)c1C2=O (centres undefined) | inactive | 
